Compound activity: PubChem, National Center for Advancing Translational Sciences (NCATS)
This is a sample that favours compounds with a hit; in the whole collection about 3.9% have one here.
Caspase-1 inhib = qHTS Assay for Allosteric/Competitive Inhibitors of Caspase-1; 75,000 tested, 0.03% active; Potency, µM (highest dose often 57.5 µM), hits mostly inhibitors; P29466; Caspase-1 enzyme, Ac-WEHD-AFC fluorogenic rate
15-hLO inh = qHTS Assay for Inhibitors of 15-hLO (15-human lipoxygenase). 74,000 tested, 1.4% active. Potency, µM (titrated, usually from 57.1 µM), most hits filed as inhibitors. purified 15hLO-1, xylenol orange hydroperoxide absorbance; also: nearly all actives have a fitted effect of over 55% in size
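Quantitative HTS in 25 mM Hepes pH 7.5 containing 0.01% Triton X-100: human 15hLO-1 at 40 nM, arachidonic acid at 50 uM, 6 min turnover. Product quantified via ferrous oxidation/xylenol orange, 573:405 nm absorbance ratio.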
Tau filament bind = qHTS Assay for Tau Filament Binding; Microtubule-associated protein tau (Homo sapiens), P10636; Potency, µM (highest dose often 57.1 µM); 71,000 tested, 2% active; recombinant tau filaments, thioflavin S fluorescence, 15 h; filaments grown with octadecylsulfate alongside compound;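 also: actives lower thioflavin S fluorescence by blocking filaments or displacing dye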
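Assay mix: 1 uM His-tagged tau, 30 uM sodium octadecylsulfate, thioflavine S dye in HEPES/NaCl/DTT buffer. Compound is added prior to the inducer. Fluorescence after 15 h at 37 C.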
ERK AVP block = qHTS Assay for Inhibitors of the ERK Signaling Pathway using a Homogeneous Screening Assay; HEK293-V1b, vasopressin-stimulated pERK AlphaScreen; Potency, µM (titrated, usually from 57.5 µM), most hits filed as inhibitors; 72,000 tested, 0.99% active; AID 995, 2007; also: nearly all actives have a fitted effect of over 55% in size
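Overnight-seeded V1b-HEK293 cells in 1% FBS got compound, then vasopressin (25 nM final, 5 min, 37C), then lysis buffer. AlphaScreen detection of phospho-ERK; activity normalized to basal and full-stimulation controls.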
Caspase-7 inhib = qHTS Assay for Allosteric/Competitive Inhibitors of Caspase-7. P55210. recombinant caspase-7, Ac-DEVD-AFC fluorescence rate. Potency, µM (titrated, usually from 57.5 µM), most hits filed as inhibitors. 75,000 tested, 0.02% active. AID 889, 2007; active = well fitted inhibition curve with a large enough effect in the main read-out, with a control signal flat, not every such curve was filed as active; inconclusive = small, poorly fitted or top-dose-only effect, or a change in a side signal
Target sequence (P55210 24-198 limits assumed): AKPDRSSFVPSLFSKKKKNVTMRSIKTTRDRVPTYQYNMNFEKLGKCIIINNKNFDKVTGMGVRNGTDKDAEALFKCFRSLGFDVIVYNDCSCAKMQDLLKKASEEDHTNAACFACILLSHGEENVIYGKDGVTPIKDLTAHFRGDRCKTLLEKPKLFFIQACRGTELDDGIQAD
Target sequence (P55210 207-303 limits assumed): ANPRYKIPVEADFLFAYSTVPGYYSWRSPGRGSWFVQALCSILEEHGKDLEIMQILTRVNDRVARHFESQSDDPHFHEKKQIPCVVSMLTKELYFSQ
Each line names hits and unclear results; the compound was inactive in the other large screens. Unless noted, calls follow the shape of the dose curve; as a rule, active = well fitted curve in the direction sought with a large enough effect; inconclusive = small, poorly fitted or top-dose-only effect, or another doubt; inactive = no such curve, though single readings can be large; an effect the other way counts as inactive or inconclusive.

N#CC1=C2SCN(Cc3ccccc3)CN2C(=O)CC1c1ccc2c(c1)OCO2 (configuration not stated)	Caspase-1 inhib inconclusive, 15-hLO inh 13µM
Cc1nnc(SCCC(=O)Nc2nc(-c3ccccc3)ns2)s1	15-hLO inh inconclusive, ERK AVP block 31.6µM
Cc1cc(C)nc(Nc2ccc(N3CCCC3)cc2)n1	15-hLO inh inconclusive, Tau filament bind 15.8µM, ERK AVP block inconclusive
CCCCCCNC(=O)Nc1ccc(S(=O)(=O)Nc2ccc(CCNC[C@H](O)COc3ccc(O)cc3)cc2)cc1	15-hLO inh 7.9µM (no result: Tau filament bind)
O=C(/C=C/c1ccccc1)c1ccc(O[C@H]2OC(CO)C(O)C(O)C2O)cc1O (some centres not stated)	none (no result: Tau filament bind)
O=C1CCNc2cc3ccccc3cc21	15-hLO inh inconclusive, Tau filament bind 20µM, Caspase-7 inhib inconclusive (no result: Caspase-1 inhib)
COc1ccc(-c2nc(C#N)c(NCCc3ccccc3)o2)cc1OC	ERK AVP block 16µM
O=C(Nc1ccc(-c2cn3ccsc3n2)cc1)c1ccc(F)c(S(=O)(=O)N2CCOCC2)c1	ERK AVP block 13µM
O=C(O)[C@@H]1[C@H](C(=O)O)[C@H]2C(=O)C=C[C@H]1N2Cc1ccccc1	none
Oc1ccc2ccccc2c1/C=C\c1ccc2c(Br)cc(Br)c(O)c2n1	15-hLO inh inconclusive, Tau filament bind 2.5µM
CC(=O)Nc1ccc(N2CCN(C(=O)c3cccs3)CC2)cc1	none
Cc1cnc(CNc2ncnc3ccc(-c4cccc(NS(C)(=O)=O)c4)cc23)cn1	none
CC(C)COC(=O)c1cc(-c2ccc(/C=N/n3cnnc3)o2)ccc1Cl	Tau filament bind 25µM
CC1=CC(=C2C(=O)c3ccccc3C2=O)C=C(C)N1Cc1ccco1	Tau filament bind 32µM
C=C(C)C(=O)OCC(C)O (configuration not stated)	none
CCOCCOC(=O)C1=C(C)Nc2ccc(C)cc2S1	15-hLO inh inconclusive, Tau filament bind 13µM
CCNc1ncc2nc(-c3ccc(Cl)cc3)c(=O)n(Cc3cccc(OC)c3)c2n1	Caspase-7 inhib inconclusive (no result: Caspase-1 inhib)
Cc1ccc(O)c(N=CC2=C(O)c3ccccc3C2=O)c1	15-hLO inh inconclusive, Tau filament bind 7.9µM, ERK AVP block inconclusive
CCc1cccc2nc3c(c([Si](CC)(CC)CC)c12)Cn1c-3cccc1=O	Tau filament bind 20µM, Caspase-7 inhib inconclusive (no result: Caspase-1 inhib, 15-hLO inh)
CC(C)(C)N1C(=O)[C@H]2[C@H]3[C@H](O)[C@H](O)C/C(=N/OC[C@@H](O)COCc4ccco4)[C@@H]3CC[C@@H]2C1=O	none (no result: Tau filament bind)
C=CCNc1ncnc2c1[nH]c1ccc(C)cc12	ERK AVP block 32µM
CCOC(=O)C1=NO[C@@]2(C=C(Br)C3(OCCCO3)[C@H]3O[C@H]32)C1	none (no result: Tau filament bind)
CC#C[C@@]1(O)CC[C@@H]2[C@@H]3CCC4=CC(=O)CCC4=C3[C@@H](c3ccc(N(C)C)cc3)C[C@]21C	Tau filament bind 32µM (no result: Caspase-1 inhib, 15-hLO inh, ERK AVP block, Caspase-7 inhib)
CC(C)COC[C@H](CN(Cc1ccccc1)c1ccccc1)N1CCCC1	none
COc1cccc(Nc2ncccc2C(=O)NCc2ccccc2)c1	none
COc1ccc(C[N+](C)(C)N)cc1OC	none
CC1CCC(C(C)(C)O)CC2=C1CCC2C (configuration not stated)	none (no result: Tau filament bind)
CCCn1c(C)nc2c(NC3CCN(Cc4ccccc4)CC3)nc(C)nc21	none
Cc1cccc(Cl)c1NC[C@H](O)CN1CCN(C)CC1	none
N#CCCn1c(=O)c(-c2ccc(F)cc2)nc2cnc(N3CCOCC3)nc21	Caspase-7 inhib inconclusive (no result: Caspase-1 inhib)
C=C(CO)[C@H]1Cc2c(ccc3c(=O)c4c(oc23)COc2cc(OC)c(OC)cc2-4)O1	Tau filament bind 32µM (no result: Caspase-1 inhib, 15-hLO inh, ERK AVP block, Caspase-7 inhib)
O=C(NCC1CC1)[C@H]1C[C@@H]1[C@H](NP(=O)(c1ccccc1)c1ccccc1)c1ccccc1	none (no result: 15-hLO inh)
N#CC1(O)CCCCC1	none
